SMILES strings stand for the structures. This is part of a sample that, as a whole, favours compounds with a hit. Of some 83,000 tested, about 20% had one in any assay.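 For each line, cells grew in 96-well plates with the test compound present at a single concentration for 48 hours.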 The source made the active and inactive calls. Rule for the calls: active = growth percent below 10; inactive = the rest.

In the first test the test system is ACHN renal. Kind of test: NCI-60 one-dose screen, 48 h (100 = growth as untreated, 0 = no growth, -100 = all killed). The following applies: 10 µM unless noted.
For the compound `CC(=C(c1ccc(OCCN2CCCC2)cc1)c1ccc(OCCN2CCCC2)cc1)c1ccc(Cl)cc1`, the growth was -72.5% (active).
Take `CCN(CC)CCOc1ccc(C(=C(C)Cc2ccc(OC)cc2)c2ccc(OCCN(CC)CC)cc2)cc1`: the growth was 46.7% (inactive).
`Fc1ccc(-c2cn3c(-c4c[nH]c5ccc(Br)cc45)csc3n2)cc1`: the growth is 49% (inactive).
Turning to `CC1=C(C)C(=O)C(Nc2cccc(C(=O)OC(C)(C)C)c2)=CC1=O`, the growth was 86.4% (inactive).
The same measure, in the same setting: with `CSc1ccc(/C(=N/N=C(N)N)c2ccc(Cl)cc2)cc1` the figure was 15% (inactive); with `O=C(/C=C/Nc1ccc(S(=O)(=O)Nc2ncccn2)cc1)c1ccc(N=Cc2c(O)[nH]c3ccccc23)cc1`, 106% (inactive).
Still for that read-out and setting: with `N#Cc1c(-c2cccs2)cc(-c2cnccn2)nc1SCC(=O)N/N=C/c1cccs1` the figure was 49.8% (inactive); with `O=S(=O)(NCCCNc1nccc(-c2[nH]c(-c3ccccc3)nc2-c2ccc(F)c(O)c2)n1)c1ccccc1`, 95.4% (inactive); with `CC1(C)CC[C@]2(C(=O)NCCCCCCN(CCCN)CCCN)CC[C@]3(C)C(=CC[C@@H]4[C@@]5(C)CC[C@H](O)C(C)(C)[C@@H]5CC[C@]43C)[C@@H]2C1`, 105% (inactive).
Still for that read-out and setting: the same measure for `CCOC(=O)c1c(NCC(=O)Nc2cccc([N+](=O)[O-])c2)sc(C(C)=O)c1C`: -13.5% (active); for `O=c1oc2ccc(-c3ccc(F)cc3F)cc2c(=O)n1-c1ccc(Br)cc1F`: 80.5% (inactive); for `Cc1ccc2c(n1)C(=O)C(Cl)=C(Nc1cccc(C(=O)OC(C)(C)C)c1)C2=O`: 77% (inactive).
Turning to `C/C(=C(\c1ccc(O)cc1)c1ccc(OCCN2CCCCCC2)cc1)c1ccc(Cl)cc1`, the growth was -88.2% (active).
In the case of `CC1=C(C)C(=O)C(Nc2cccc(C(F)(F)F)c2)=C(Br)C1=O`, the growth was 72.3% (inactive).
The same measure, in the same setting: the same measure for `CC(C)C(/C=C/c1[nH]ncc1-c1cc(Cl)ccc1O)N1CCOCC1` (configuration not stated): 92.8% (inactive); for `Fc1cccc(Cl)c1/C=N/Nc1nc(N/N=C/c2c(F)cccc2Cl)nc(N2CCCCC2)n1`: 4.21% (active).
As for `COc1ccc(C2C(C#N)=C(/N=C/c3ccc(Cl)cc3)Oc3c2sc2c(C)cccc32)cc1` (configuration not stated), the growth is 49.1% (inactive).
Still for that read-out and setting: with `O=C(CCCCCCNC(=O)C(O)(O)C(F)(F)F)Nc1ccc(Cl)cc1` the figure was 0.488% (active); with `O=C1C(SCc2ccccc2)=C(Cl)CN1c1ccc(Cl)cc1`, 98.1% (inactive); with `Cc1ccc(-c2nc(SCC(=O)c3ccccc3)nc(Nc3ccc(S(N)(=O)=O)cc3)c2C#N)cc1`, 89.7% (inactive).
As for `O=C1C(N2CCN(c3ccccc3)CC2)=C(Cl)C(=O)c2ncccc21`, the growth was -3.31% (active).
Still for that read-out and setting: with `C#Cc1nc(C(=O)NCCCCCCC(=O)NO)cs1` the figure was -86.5% (active); with `C[C@H](Nc1ncnc2ccc(-c3cnc(Cl)c(NS(C)(=O)=O)c3)cc12)c1ccccc1`, 9.8% (active).
Same read-out and setting: the same measure for `Cc1ccc(/C=N/Nc2nc(Nc3ccccc3)nc(Nc3ccc(S(N)(=O)=O)cc3)n2)cc1`: 61.2% (inactive).
As to `Cc1ccc(S(=O)(=O)NCCCNc2nc(Nc3ccc(N4CCN(C)CC4)cc3)nc3ccsc23)cc1`, the growth is 11.7% (inactive).
In the case of `CC(C)=CCC[C@](C)(O)[C@H]1CC[C@]2(C)[C@@H]1CC[C@@H]1[C@@]3(C)CC[C@H](N)C(C)(C)[C@@H]3CC[C@]12C`, the growth is 91.7% (inactive).
Consider `NNc1nnc2nc(Nc3ccccc3)nc(Nc3ccc(S(N)(=O)=O)cc3)n12`, for which the growth was 106% (inactive).

The test system of the next test is CAKI-1 renal. The test is described as above. The following applies: 10 µM unless noted.
As to `COCCOc1ccc2ncc(C#Cc3cncc(C(=O)Nc4ccc(CN5CCN(C)CC5)c(C(F)(F)F)c4)c3)n2n1`, the growth was 1.32% (active).
With `CCOC(=O)c1c(N)c(C#N)cn1Cc1ccc(Cl)cc1Cl`, the growth is 62.4% (inactive).
Same read-out and setting: the same measure for `Cc1ccc(Nc2nc(SC(C)C)nc(-c3ccccc3)c2C#N)cc1`: 75.8% (inactive); for `O=C(CSc1nc2ccccc2c(=O)n1-c1ccc(Cl)c(Cl)c1)Nc1ccc(S(=O)(=O)Nc2ccc(Cl)nn2)cc1`: 82.1% (inactive); for `N#Cc1cnc2ccc(-c3cnc4n[nH]nc4c3)cc2c1N1CCc2cc(F)c(Cl)cc21`: 6.12% (active).
Still for that read-out and setting: with `CNC(=O)Nc1ccc(Nc2cc(-c3ccc(-n4cccn4)cc3)[nH]n2)c(C)c1` the figure was 113% (inactive).
With `CN1CCN(Cc2ccc(NC(=O)c3cncc(C#Cc4cnc5ccc(N)nn45)c3)cc2C(F)(F)F)CC1`, the growth is 13.8% (inactive).
For the compound `Cc1cc(=O)oc2cc(OCCCOc3ccc(/C=C/C(=O)Nc4ccc(Br)cc4)cc3)ccc12`, the growth was 104% (inactive).
On to `C/C(CC1(O)C(=O)Nc2ccccc21)=N\O` (configuration not stated), for which the growth is 83.5% (inactive).
On the same count and under the same terms, with `Cc1ccc2c(n1)C(=O)C(Cl)=C(Nc1ccccc1C(=O)OC(C)(C)C)C2=O` the figure was -92.4% (active); with `COc1ccc(/C=N\NC(=O)c2cnn(CC(O)c3ccccc3)c2N)cc1OCc1ccc(Cl)cc1` (configuration not stated), 71% (inactive); with `NC(N)=NS(=O)(=O)c1ccc(N=Nc2c(N)nn(-c3ccc([N+](=O)[O-])cc3[N+](=O)[O-])c2N)cc1`, 90.5% (inactive).
For `COc1ccccc1Cn1cc(C#N)c(N)c1C(=O)c1ccc(Br)cc1`, the growth is 80.6% (inactive).
Consider `CC(=C(c1ccc(OCCN2CCCC2)cc1)c1ccc(OCCN2CCCC2)cc1)c1ccc(Cl)cc1`, for which the growth was 26.8% (inactive).
Take `CCN(CC)CCOc1ccc(C(=C(C)Cc2ccc(OC)cc2)c2ccc(OCCN(CC)CC)cc2)cc1`: the growth is 69.8% (inactive).
Same read-out and setting: with `Fc1ccc(-c2cn3c(-c4c[nH]c5ccc(Br)cc45)csc3n2)cc1` the figure was 38.3% (inactive); with `CC1=C(C)C(=O)C(Nc2cccc(C(=O)OC(C)(C)C)c2)=CC1=O`, 71.5% (inactive).
On the same count and under the same terms, with `CSc1ccc(/C(=N/N=C(N)N)c2ccc(Cl)cc2)cc1` the figure was 3.83% (active); with `O=C(/C=C/Nc1ccc(S(=O)(=O)Nc2ncccn2)cc1)c1ccc(N=Cc2c(O)[nH]c3ccccc23)cc1`, 94.4% (inactive); with `N#Cc1c(-c2cccs2)cc(-c2cnccn2)nc1SCC(=O)N/N=C/c1cccs1`, 30% (inactive).
`O=S(=O)(NCCCNc1nccc(-c2[nH]c(-c3ccccc3)nc2-c2ccc(F)c(O)c2)n1)c1ccccc1`: the growth was 105% (inactive).
Still for that read-out and setting: the same measure for `CC1(C)CC[C@]2(C(=O)NCCCCCCN(CCCN)CCCN)CC[C@]3(C)C(=CC[C@@H]4[C@@]5(C)CC[C@H](O)C(C)(C)[C@@H]5CC[C@]43C)[C@@H]2C1`: 75.2% (inactive); for `CCOC(=O)c1c(NCC(=O)Nc2cccc([N+](=O)[O-])c2)sc(C(C)=O)c1C`: -30.8% (active).
The same measure, in the same setting: the same measure for `O=c1oc2ccc(-c3ccc(F)cc3F)cc2c(=O)n1-c1ccc(Br)cc1F`: 61.9% (inactive).
The same measure, in the same setting: the same measure for `Cc1ccc2c(n1)C(=O)C(Cl)=C(Nc1cccc(C(=O)OC(C)(C)C)c1)C2=O`: 77.7% (inactive).
Take `C/C(=C(\c1ccc(O)cc1)c1ccc(OCCN2CCCCCC2)cc1)c1ccc(Cl)cc1`: the growth was -97.3% (active).
Turning to `CC1=C(C)C(=O)C(Nc2cccc(C(F)(F)F)c2)=C(Br)C1=O`, the growth was 94.3% (inactive).
On the same count and under the same terms, the same measure for `CC(C)C(/C=C/c1[nH]ncc1-c1cc(Cl)ccc1O)N1CCOCC1` (configuration not stated): 69.7% (inactive); for `Fc1cccc(Cl)c1/C=N/Nc1nc(N/N=C/c2c(F)cccc2Cl)nc(N2CCCCC2)n1`: 14.1% (inactive); for `COc1ccc(C2C(C#N)=C(/N=C/c3ccc(Cl)cc3)Oc3c2sc2c(C)cccc32)cc1` (configuration not stated): 39% (inactive).
As for `O=C(CCCCCCNC(=O)C(O)(O)C(F)(F)F)Nc1ccc(Cl)cc1`, the growth is 3.96% (active).
For `O=C1C(SCc2ccccc2)=C(Cl)CN1c1ccc(Cl)cc1`, the growth is 90.7% (inactive).
For the compound `Cc1ccc(-c2nc(SCC(=O)c3ccccc3)nc(Nc3ccc(S(N)(=O)=O)cc3)c2C#N)cc1`, the growth was 51.5% (inactive).
`O=C1C(N2CCN(c3ccccc3)CC2)=C(Cl)C(=O)c2ncccc21`: the growth is 39.9% (inactive).
`C#Cc1nc(C(=O)NCCCCCCC(=O)NO)cs1`: the growth is -80.2% (active).
Same read-out and setting: with `C[C@H](Nc1ncnc2ccc(-c3cnc(Cl)c(NS(C)(=O)=O)c3)cc12)c1ccccc1` the figure was -22.4% (active); with `Cc1ccc(/C=N/Nc2nc(Nc3ccccc3)nc(Nc3ccc(S(N)(=O)=O)cc3)n2)cc1`, 61% (inactive); with `Cc1ccc(S(=O)(=O)NCCCNc2nc(Nc3ccc(N4CCN(C)CC4)cc3)nc3ccsc23)cc1`, 14.5% (inactive).
Still for that read-out and setting: the same measure for `CC(C)=CCC[C@](C)(O)[C@H]1CC[C@]2(C)[C@@H]1CC[C@@H]1[C@@]3(C)CC[C@H](N)C(C)(C)[C@@H]3CC[C@]12C`: 67.8% (inactive).
With `NNc1nnc2nc(Nc3ccccc3)nc(Nc3ccc(S(N)(=O)=O)cc3)n12`, the growth was 94.5% (inactive).

(Values after PubChem BioAssay (NCI).)
